Compound activity deposited in PubChem by National Center for Advancing Translational Sciences (NCATS).
The sample as a whole holds a higher share of hits than the screen did.
Pf Dd2 growth – qHTS Primary assay for Inhibitors of Plasmodium falciparum Dd2 growth in vitro; P. falciparum Dd2 growth, SYBR Green, 72 h; hit rate 4.3% among 120,000; Potency, µM (titrated, usually from 28.9 µM), usual class: inhibitors; active = well fitted inhibition curve with a large enough effect; note: nearly all actives have a fitted effect of over 65% in size
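Readout: SYBR Green fluorescence, 485 nm excitation, 535 nm emission, after ~16 h lysis at 37C. Before that, Dd2-infected red cells (2.5% hematocrit) grew 72 h with compound, 29 uM top final concentration.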
A number is an active result; i = inactive.

SMILES | Pf Dd2 growth
O=C1COCC2(CN1)CN(c1ccc(Oc3ccccc3)cc1)C2 | i
O=C(O)CCCC(=O)N1Cc2ccccc2CC2(CCCN(CC3CCCC3)C2)C1 (centres undefined) | i
CNC(=O)CCn1ncc2cc(OC3CCc4cccc(-c5ccnc(C)c5)c43)ccc21 (centres undefined) | i
NCC(=O)N1Cc2ccccc2CC2(CCN(CC3CCOCC3)C2)C1 (centres undefined) | 8.9µM
CCOc1ccccc1C1NC(=O)N(CC(=O)NCc2cccc(OC)c2)C2=C1C(=O)OC2 (centres undefined) | i
COCCOCC(=O)N1CCC2(CC1)CC(N1CCCCC1)CCO2 (centres undefined) | i
CC(C)CCN1CCCC2(CC(Cc3ccccc3)=NO2)C1 (centres undefined) | i
COc1ccc(OC)c(NC(=O)Cn2c(-c3cnccn3)nc(C)c(CCO)c2=O)c1 | i
CCC(=O)N1CCc2cc(Br)cc(S(=O)(=O)CCC(=O)N3CCN(c4cc(C)ccc4C)CC3)c21 | i
CN(C)[C@H]1CCCCN(C(=O)c2cn(CCN3CCNCC3)nn2)C1 | i
COCCc1nncn1C1CCN(C(=O)c2ccccc2C(F)(F)F)CC1 | i
CCN1CCC(N2CCC3(CC2)CN(c2ccncn2)CC3CO)CC1 (centres undefined) | i
O=C1N(c2ccccc2)C[C@H]2CN(Cc3ccccc3)CCN12 | i
CCc1nnsc1C(=O)N1CCc2nc(NC)nc(C(=O)N3CCCC3)c2C1 | i
COC(=O)C1=CN(CC(=O)Nc2ccccc2C(F)(F)F)S(=O)(=O)N=C1C | i
CCN(CC)C(=O)C[C@@H]1CCNC[C@@H]1Cc1cc(-c2ccc(C(C)(C)C)cc2)on1 | 4.5µM
COc1ccc(C(=O)N[C@@H]2C=C[C@@H](c3c(C)nn(-c4ccc(C(F)(F)F)cc4)c3C)C2)cc1 | i
Cc1ccc(-n2c(C3CCN(C(=O)c4ccc(F)c(Cl)c4)CC3)n[nH]c2=O)cc1 | i
Cc1nc(N2CCC(NCCN3CCCOC3=O)CC2)c2ccsc2n1 | i
CCCCCC(=O)Nc1nc2c(s1)C[C@@H]1[C@](C)(CO)[C@H](O)CC[C@@]1(C)[C@@H]2CC(=O)Nc1cccc(O)c1 | 12.6µM
COc1cc2c(cc1OC)C(COc1ccccc1OC)N(C(=O)c1ccc(S(=O)(=O)N3CCCC3)cc1)CC2 (centres undefined) | 11µM
CCOC(=O)N1CCc2c(sc3c2c(=O)n(-c2ccc(CC)cc2)c(=O)n3Cc2cccc(OC)c2)C1 | i
COC(=O)c1ccc(Cn2cnc3nc4c(cc3c2=O)CCCC4)cc1 | i
COc1cccc(CNC2(Cc3cc(C(C)(C)O)on3)COC2)c1 | i
CC1(C)N=C(c2ccccc2)C(=O)N1CC(N)=O | i
SMILES | Pf Dd2 growth
COc1cc(C(=O)NC2CCN(c3cc(-c4ccc(F)cc4)[nH]n3)CC2)cc(OC)c1OC | i
O=C(Cc1cccc(C(F)(F)F)c1)N1CCCc2ncc(C(=O)N3CCC[C@@H]3c3ccc(F)cc3)cc21 | i
CS(=O)(=O)N1CCC(OC2CCN(C(=O)Nc3ccc(F)cc3F)CC2)CC1 | i
Cc1ccccc1Cn1c(SCc2ccc(C(=O)NCc3cccs3)cc2)nc2ccncc21 | 10µM
CN(C)[C@H]1CCCCN(C(=O)c2ccc(CSc3ccccn3)cc2)C1 | i
Oc1ccccc1CN1CCOC[C@H]1c1ncc(-c2cccc(Cl)c2)[nH]1 | 3.2µM
CCCC(=O)N1CC(=O)Nc2ccc(Cl)cc2C1c1ccccc1 (centres undefined) | i
Cc1cc(C(=O)NCCCOC(C)C)c2c(C3CCNCC3)noc2n1 | i
Cc1ccc(Nc2nc(C(N)=O)c(NC(=O)c3ccccc3Br)s2)cc1 | 10µM
Cc1ccc(-n2c(=O)c3cccnc3n2CC(=O)Nc2cc(C)cc(C)c2)cc1 | i
O=C(c1ccncc1)N1CCC(N2C(=O)C3(CCCC3)C2c2ccccc2)CC1 (centres undefined) | i
CO[C@H]1C(=O)N(C(C)C)[C@H]1C1CCN(C(=O)Nc2ccccc2F)CC1 | i
CC(C)Oc1ccc(CNC(=O)C2Cn3cccc3C(=O)N2C)cc1 (centres undefined) | i
CC(C)(C)OC(=O)N1CCC(c2c(C(=O)Nc3ccc4c(c3)OCCO4)cnn2-c2ccc(F)cc2F)CC1 | 4µM
CN(C)c1ccc(-c2nnnn2[C@H]2CO[C@H]3[C@@H]2OC[C@@H]3NC(=O)NCc2ccccc2)cc1 | i
COC(=O)CN1C(=O)[C@@H]2C[C@@H](O)CN2C2(CN(Cc3ccccc3)C2)C1=O | i
CCOc1ccc(CN2CCN(c3nc(C)cc(NC)n3)CC2CCO)cc1 (centres undefined) | i
Cc1cccc(CSc2nc3cccnc3n2Cc2ccc(C(=O)NCc3cccs3)cc2)c1 | i
Cc1ccccc1C(=O)Nc1sc2c(c1C(=O)N1CCCCC1)CCC(C(C)(C)C)C2 (centres undefined) | 5.62µM
Cc1nn2c(c1-c1ccccc1C(C)C)N(Cc1ccc(C(=O)O)s1)CCC2 | i
O=C(c1ccc(C(F)(F)F)cc1)N1CCCC2(CC(c3cccc(C(F)(F)F)c3)=NO2)C1 (centres undefined) | i
COc1ccc(C(=O)N[C@@H]2CCC[C@@H]2C(=O)N2CCCCC2)cc1 | i
O=C1NCCCCCN(C(=O)CCCc2ccccc2)[C@H]2CCCC[C@@H]12 | i
COC(=O)C1=CN(CC(=O)Nc2c(C)cc(C)cc2C)S(=O)(=O)N=C1C | i
CCOC(=O)C1(Cc2ccccc2Cl)CCN(Cc2cccc3c2OCO3)CC1 | 8.9µM
SMILES | Pf Dd2 growth
CN(Cc1cccc(F)c1)Cc1ccccc1C(F)(F)F | i
COCC1CN(C(=O)CCc2c(C)nn(C)c2C)CC12CCNCC2 (centres undefined) | i
CNC(=O)c1ccc(CNc2nc(CCN)nc3sc(C)c(C)c23)o1 | 10µM
NS(=O)(=O)c1ccc(C(=O)N2CCC3(CC2)Nc2ccccc2NC3=O)cc1 | i
COc1ccc(-c2cn3cccnc3n2)cc1NC(=O)c1cc(C)cc(C)c1 | 13µM
CCCN1CCC2(CCN([S+](=O)([O-])c3cccc(C(F)(F)F)c3)CC2)Oc2ccccc21 | i
c1cncc(CN2CCOC[C@H]2c2ncc(-c3cccnc3)[nH]2)c1 | i
Cc1cccc(-c2noc(CCC(=O)N3CCC(C)(c4noc(C5CC5)n4)CC3)n2)c1 | i
Cc1cccc2nc(C(=O)N3CCC(n4cc(C(C)(C)O)nn4)CC3)cn12 | i
Cc1ccc(C(=O)Nc2cccc(C(=O)O)c2)cc1S(=O)(=O)N1CCCC1 | i
COc1ccc(CNC(=O)c2cc3n(n2)CC(c2ccc4c(c2)OCO4)OC3)cc1 (centres undefined) | i
NCc1ccccc1-c1ccc(O)cc1 | i
O=C(Cn1cccc1-c1nc(-c2ccc(F)cc2)no1)Nc1cccc(F)c1 | i
COC1C(=O)N(C2CCN(C(=O)c3cnc(C)cn3)CC2)C12CCOCC2 (centres undefined) | i
COCCNc1ncnc2c1c(-c1ccccc1)cn2-c1cccc(Cl)c1 | i
O=C(c1ccc(C(F)(F)F)cc1)N1CCC2(C1)C(=NC1CCCCC1)NC(=O)N2c1cc(F)cc(F)c1 (centres undefined) | 8.9µM
O=C(CSc1nc2ccccc2n1Cc1ccccc1F)NCc1ccccc1 | i
